The supplement of paper PMC3334620
The full ranking holds about 33,000 sequences; the median of “E-score (-0.5 to 0.5)” is about -0.035, and the highest 2% start at about 0.35. Only a selection was taken, and the highest values are over-represented in it overall.

Molecular target: T1, Pdr3 (UniProt P33200)
T1 sequence: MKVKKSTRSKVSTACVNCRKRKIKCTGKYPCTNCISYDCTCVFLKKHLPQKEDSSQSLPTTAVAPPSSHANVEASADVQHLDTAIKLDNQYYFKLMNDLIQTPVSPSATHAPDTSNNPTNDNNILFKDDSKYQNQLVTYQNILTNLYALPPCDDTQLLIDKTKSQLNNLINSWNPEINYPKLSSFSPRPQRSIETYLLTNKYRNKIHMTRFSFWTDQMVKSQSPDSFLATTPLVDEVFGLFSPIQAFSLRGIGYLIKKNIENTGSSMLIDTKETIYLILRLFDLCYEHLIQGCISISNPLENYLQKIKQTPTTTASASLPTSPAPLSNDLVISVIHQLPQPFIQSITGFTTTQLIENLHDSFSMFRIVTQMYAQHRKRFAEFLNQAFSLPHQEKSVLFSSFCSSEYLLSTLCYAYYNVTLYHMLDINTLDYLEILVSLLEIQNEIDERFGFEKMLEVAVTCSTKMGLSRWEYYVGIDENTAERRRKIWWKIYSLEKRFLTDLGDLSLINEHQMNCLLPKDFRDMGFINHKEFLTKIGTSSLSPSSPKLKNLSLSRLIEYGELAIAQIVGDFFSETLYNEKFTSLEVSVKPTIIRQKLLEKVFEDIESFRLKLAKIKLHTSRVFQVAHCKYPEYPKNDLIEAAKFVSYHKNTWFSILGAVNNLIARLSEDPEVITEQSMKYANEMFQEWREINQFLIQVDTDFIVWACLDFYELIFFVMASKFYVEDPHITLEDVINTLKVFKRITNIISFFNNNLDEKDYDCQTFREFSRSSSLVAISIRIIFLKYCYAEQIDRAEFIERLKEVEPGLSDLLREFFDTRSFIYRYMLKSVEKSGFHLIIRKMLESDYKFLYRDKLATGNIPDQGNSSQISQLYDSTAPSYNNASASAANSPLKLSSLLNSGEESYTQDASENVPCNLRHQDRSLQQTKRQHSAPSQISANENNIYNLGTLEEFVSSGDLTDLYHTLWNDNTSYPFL
Assay: PBM E-score (8-mer binding enrichment) (E-score (-0.5 to 0.5)); higher = stronger / more preferred TF binding
Conditions: protein concentration: 200 nM; construct: GST-full length
Protocol: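 Universal 'all 10-mer' protein binding microarrays (Agilent AMADID 015681) probed with GST-tagged S. cerevisiae TFs (full-length or DBD) made by in vitro transcription/translation (PURExpress), about 100-200 nM. Bound TF was detected with fluorescent anti-GST. Each ungapped 8-mer (which stands for itself and its reverse complement) is scored by the PBM enrichment score (E-score), a modified Wilcoxon-Mann-Whitney statistic from -0.5 to +0.5, computed with the Universal PBM Analysis Suite. Scale: above 0.35 generally sequence-specific binding.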

Sequence	PBM E-score
AGAACGTA	-0.0336
ATCGGACA	0.221
GGGCCGGA	0.318
ATCACGGG	0.0804
AGCCGGCT	0.315
CAATAGAG	-0.166
CCCACCCG	0.387
GATTCCAC	0.19
GCAGGGAA	0.0453
GGTTCTTA	-0.0791
AAGACCAA	-0.0835
CGGCGTAA	-0.0269
CTAACAGA	-0.028
ATGAAGGG	-0.171
CACTAAGG	-0.0887
AACGTGAT	-0.0792
CCCGCCCA	0.231
AGCGGGCA	-0.048
ACGCGGCG	0.209
ACCCGCCC	0.348
AAGGGGAG	-0.118
ACGGGTCG	0.227

Sequence	PBM E-score
AGTCATGG	-0.234
CAGTCTTC	-0.147
ATTTCCTC	0.154
ACATCGCG	0.0219
CGTTCCCC	0.146
TCGGACCA	0.292
GTCCGAAA	0.264
CGTACCAC	-0.102
CAGAACCG	0.116
CGCTTCGC	-0.0359
CATGGGAG	-0.124
CAGTTTCC	0.253
ATTCCACA	0.204
CTGCGGAC	0.1
AACTCCGT	0.271
AGGCGGAC	0.211
GGCCTTCA	0.0249
AACCGGAA	0.435
CCGGAGGC	0.292
CCGAGCCA	0.295
AGACGGGC	0.0159
GCGCCGGA	0.384

Sequence	PBM E-score
GCCTCACA	-0.114
GCGCGGCC	0.219
ACGCCCAA	0.00636
CTACTCCA	-0.162
CGGAACGA	0.464
GCCTCTTA	-0.109
ATGCGGAA	0.416
AACCCGGA	0.384
CGGAAAAC	0.375
CCCAACCG	0.00518
ATCCCGAA	0.308
CCGGATCC	0.433
CTTCGGAA	0.438
GCCGAAAA	0.276
TCTCCGAA	0.257
ACCCGGCG	0.276
CCCCGGAG	0.355
CCACCCGG	0.359
GCGTTGCC	0.126
AGGGAATG	-0.0936
CCCGGCGC	0.26
AGGATATC	-0.0388

Sequence	PBM E-score
AGGATCCA	-0.0311
CCGGATAG	0.347
CCTGAAGA	-0.0192
ATGCTACA	-0.24
GGGAATAA	0.199
GCGAGAAA	-0.0403
AATCAACT	0.0921
AGCGGAGC	0.216
CTCTATGC	-0.0609
CCCAACTC	0.16
CCTCCGCG	0.445
GTACGGAA	0.402
GACGCGGC	0.0937
CCGGACGA	0.36
CCGGCCGA	0.372
CCCGCCGC	0.27
AGGGAACC	-0.00025
CCATTCAG	0.0183
AACGGGAG	0.179
TCGGTAGA	-0.027
TCGGAAAA	0.4
